Screening data: PubChem, National Center for Advancing Translational Sciences (NCATS)
ALDH1A1 inh: inhibitors of human aldehyde dehydrogenase 1A1; Purified ALDH1A1, NADH fluorescence, propionaldehyde substrate; Potency, µM (series often up to 75.3 µM), usual class: inhibitors; 7.3% of 220,000 active; AID 1030
Target sequence (P00352 whole entry, looked up): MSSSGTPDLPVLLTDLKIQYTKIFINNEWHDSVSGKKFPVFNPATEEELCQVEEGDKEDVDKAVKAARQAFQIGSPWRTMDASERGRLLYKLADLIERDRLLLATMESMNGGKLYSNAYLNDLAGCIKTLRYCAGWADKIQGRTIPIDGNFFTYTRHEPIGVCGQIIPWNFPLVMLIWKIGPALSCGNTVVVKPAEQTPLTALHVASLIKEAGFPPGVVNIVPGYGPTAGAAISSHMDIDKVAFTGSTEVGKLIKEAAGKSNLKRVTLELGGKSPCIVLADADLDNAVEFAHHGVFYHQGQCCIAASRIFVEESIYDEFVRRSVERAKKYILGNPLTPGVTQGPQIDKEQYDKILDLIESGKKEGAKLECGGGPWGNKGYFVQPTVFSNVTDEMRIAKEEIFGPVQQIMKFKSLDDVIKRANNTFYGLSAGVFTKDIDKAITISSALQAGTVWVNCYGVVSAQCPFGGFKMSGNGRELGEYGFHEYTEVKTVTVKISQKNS
PNC inhibitor: blocks assembly of the perinucleolar compartment; PC3M PTB-GFP, PNC prevalence imaging, 16 h; active compounds read low; activity change (PNC), negative = inhibition, % at 10 µM; 3.1% of 140,000 active; AID 2417;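 active = readout at or below -70, meaning at least 70% loss of cells showing the perinucleolar compartment, a nuclear body marking cancer cells; inconclusive = readout between -30 and a set limit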
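Compounds are pinned in duplicate onto adhered PC3M cells stably expressing GFP-tagged PTB and incubated 16 h at 37 C. Cells are then fixed, nuclei stained with Hoechst, and PNC-positive cells counted.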
HPGD inh: blocks human HPGD enzyme activity; Potency, µM, most hits filed as inhibitors; AID 894; purified HPGD, NADH fluorescence kinetic, PGE2 substrate; 4.3% of 150,000 active
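NADH formation kinetics: reaction with 30 uM PGE2 and 1 mM NAD+ (final), 20 nM enzyme, Tris-HCl pH 8 with Tween 20, after 15 min compound preincubation at room temperature. Fluorescence change, last versus first of five reads.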
Of the large screens only hits and unclear results are named; the others gave an inactive call. In the library only some 11% were active in any assay of this set; here they are far more common. Unless noted, calls come from the whole dose curve; as a rule, active = well fitted inhibition curve with a large enough effect (not every such curve was filed as active); inconclusive = small, poorly fitted or top-dose-only effect, or another doubt; inactive = no such curve, though single readings can be large or run the other way.

COc1cccc(CN2CCNC(=O)C2CC(=O)NCc2cc(C(C)C)no2)c1 (centres undefined)	none (no result: PNC inhibitor, HPGD inh)
Cc1ncc(CN2CCN(CCc3ccccc3)C(CCO)C2)s1 (centres undefined)	none (no result: PNC inhibitor, HPGD inh)
CN1CCN(NC(=O)c2ccc(Cl)s2)CC1	none (no result: PNC inhibitor, HPGD inh)
O=C(CSc1ccccn1)N/N=C/c1c[nH]c2ccccc12	none (no result: PNC inhibitor, HPGD inh)
COCCn1nnnc1SCC(=O)NCc1ccc2c(c1)OCO2	none (no result: PNC inhibitor, HPGD inh)
CN(C)c1nc(N/N=C/c2c[nH]c3ccccc23)nc(N2CCOCC2)n1	ALDH1A1 inh 19µM (no result: PNC inhibitor, HPGD inh)
O=[N+]([O-])c1c(C(Cl)Cl)nn(-c2ccccc2)c1N1CCCC1	none
COc1ccc(N(CC(=O)NC(C)(C)C)S(=O)(=O)c2ccccc2)cc1OC	none
CCc1cccc(Nc2cc(C)nc3nc(C)nn23)c1	none
COc1ccc(-c2nc3cncnc3n(-c3ccccc3)c2=O)cc1	none (no result: PNC inhibitor, HPGD inh)
CC(=O)Nc1ccc2c(c1)nc1n2CCSC1	none
C/C(Cc1ccccc1)=N\NC(=O)CNC(=O)c1ccc(C(C)(C)C)cc1	PNC inhibitor inconclusive
O=C1C=C[C@@H](O)[C@H]2[C@@H]3C(=O)N(c4cccc(Oc5ccccc5)c4)C(=O)[C@@H]3CC[C@H]12	none (no result: PNC inhibitor, HPGD inh)
O=c1cc(CN2CCN(c3ccccc3)CC2)c2cc(O)c(-c3ccccc3)cc2o1	ALDH1A1 inh inconclusive, PNC inhibitor inconclusive
O=C(O)c1ccc(NC(CSCc2ccccc2F)C(=O)O)c([N+](=O)[O-])c1 (centres undefined)	ALDH1A1 inh 7.9µM
[O-]/C(=C(\C(=S)NCc1ccccc1)[n+]1ccccc1)c1ccc(Cl)s1	ALDH1A1 inh 18µM (no result: PNC inhibitor, HPGD inh)
Cc1ccc(Cn2c(=O)c3c(nc4n3CCN4Cc3ccco3)n(C)c2=O)cc1	ALDH1A1 inh inconclusive, PNC inhibitor -100
CC(O)CN1C(=O)C(CC(=O)Nc2ccc(Cl)cc2)SC1=Nc1ccccc1 (centres undefined)	ALDH1A1 inh 22µM
CC(C)(C#CC(O)(c1ccccc1)c1ccccc1)N1CCCC1	none (no result: PNC inhibitor, HPGD inh)
CCCCN(CCCNC(=O)c1ccc2nc(N3CCOCC3)sc2c1)Cc1ccccc1	none
CCN(CC)S(=O)(=O)c1cccc(C(=O)Nc2cc(C)cc(C)c2)c1	none
O=C(CCc1nc(-c2ccccc2)no1)NCc1cccnc1	none
O=C(C1=C[C@@H]2[C@H]3C(=O)N(c4ccccc4)C(=O)[C@H]3[C@@H](C(=O)c3ccc(Cl)cc3)N2C=C1)c1ccccc1	ALDH1A1 inh 20µM
CC(NC(=O)c1cc2ccccc2o1)C(=O)O (centres undefined)	ALDH1A1 inh 22µM
Cc1ccccc1NC(=O)c1cc(C(=O)c2cc(Cl)ccc2O)cn(-c2ccccc2C)c1=O	HPGD inh 10µM
CN(C)C[C@@H](O)c1ccc(Cl)c2ccccc12	none (no result: PNC inhibitor)
Cc1ccc(-c2nc(NC(=O)CSc3cc(C)c4ccccc4n3)ns2)cc1	HPGD inh 13µM
COCCCNC(=S)Nc1cccc(S(=O)(=O)NC2=NCCC2)c1	none (no result: PNC inhibitor, HPGD inh)
CCN1N=C(c2cc(Cl)sc2Cl)CSC1=O	ALDH1A1 inh inconclusive, HPGD inh inconclusive
COc1cc(N=C2C(=O)N3CCCc4cccc2c43)cc(OC)c1	ALDH1A1 inh 0.63µM, PNC inhibitor -104
Clc1ccc(-n2nnc(-c3nccs3)n2)cc1Cl	ALDH1A1 inh 25µM (no result: PNC inhibitor, HPGD inh)
COCCNC(=S)NC12CC3CC(CC(C3)C1)C2	ALDH1A1 inh inconclusive
CC12C=CC3(CN(Cc4ccccc4)C(=O)C3C1C(=O)NC1CC1)O2 (centres undefined)	ALDH1A1 inh inconclusive
CC(C)CC(=O)NS(=O)(=O)c1ccc(N)cc1	ALDH1A1 inh 10µM, PNC inhibitor inconclusive
O=[N+]([O-])c1cccc(N/N=C/c2cccc3ccccc23)c1	ALDH1A1 inh inconclusive
NC(=O)Nc1ccccc1C(=O)N1CCC(O)(c2ccc(Cl)cc2)CC1	none
Nc1[nH]n(-c2ccccc2)c(=O)c1N=Nc1ccccc1[N+](=O)[O-]	PNC inhibitor inconclusive
CCn1c(CNc2ccc(C(=O)O)cc2)nc2ccccc21	PNC inhibitor -109.3
Nc1cc(N)nc(SCC(=O)c2ccccc2)n1	ALDH1A1 inh inconclusive
CCN(CC)S(=O)(=O)c1cc(NC(=O)COC(=O)c2sc3ccccc3c2Cl)ccc1C	none
COC(=O)CSc1n[nH]c(-c2ccncc2)n1	none
